Test results from PubChem BioAssay (NCATS).
Results filed as inconclusive are left out. Active and inactive are the calls of the source. Calls follow the shape of the dose curve; as a rule, active = well fitted curve in the direction sought with a large enough effect; inconclusive = small, poorly fitted or top-dose-only effect, or another doubt; inactive = no such curve, though single readings can be large; an effect the other way counts as inactive or inconclusive.

Legend:
[1] = Quantitative highthroughput screen to assess conditional lethalithy of NOMO1 cells grown in RPMI1640 with untreated serum (RPMI+s) (AID 1963876); conditions: NOMO1 AML cells in RPMI+serum, CellTiter-Glo viability, 48 h; series mostly up to 45.8 µM; also: nearly all actives have a fitted effect of over 35% in size; also: potency is read from the fitted curve at half-maximal effect;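 as to viability: 100% = DMSO wells and 0% = empty wells without cells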
Procedure, shortened: (§1)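 Each medium arm—HPLM with 10% dialyzed FBS, or RPMI1640 with 5 mM glucose and 10% untreated or dialyzed FBS—was screened against an 11-point, 3-fold compound titration for 48 h at 37 °C, with CellTiter-Glo luminescence as endpoint.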

[2] = Quantitative highthroughput screen to assess conditional lethalithy of P12 Ichikawa cells grown in RPMI1640 with dialyzed fetal bovine serum (RPMI+ds) (AID 1963880); conditions: ATP luminescence, 48 h; Potency: P12-Ichikawa viability; series mostly up to 45.8 µM; also: nearly all actives have a fitted effect of over 35% in size; also: potency is read from the fitted curve at half-maximal effect;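 as to viability: 100% = DMSO wells and 0% = empty wells on each plate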
Procedure, shortened: as §1

[3] = Quantitative highthroughput screen to assess conditional lethalithy of P12 Ichikawa cells grown in RPMI1640 with untreated serum (RPMI+s) (AID 1963881); conditions: ATP luminescence, 48 h; Potency: viability; series mostly up to 45.8 µM; also: nearly all actives have a fitted effect of over 35% in size; also: potency is read from the fitted curve at half-maximal effect;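 as to viability: 100% = DMSO wells and 0% = empty wells without cells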
Procedure, shortened: as §1

[4] = Quantitative highthroughput screen to assess conditional lethalithy of SEM cells grown in Human Plasma-Like Medium with dialyzed fetal bovine serum (HPLM+ds) (AID 1963882); conditions: SEM B-ALL cells in HPLM+ds, CellTiter-Glo viability, 48 h; series mostly up to 45.8 µM; also: nearly all actives have a fitted effect of over 35% in size; also: potency is read from the fitted curve at half-maximal effect
Procedure, shortened: as §1

[5] = Quantitative highthroughput screen to assess conditional lethalithy of SEM cells grown in RPMI1640 with unreated serum (RPMI+s) (AID 1963883); conditions: SEM B-ALL cells, CellTiter-Glo viability, 48 h; series mostly up to 45.8 µM; also: nearly all actives have a fitted effect of over 35% in size; also: potency is read from the fitted curve at half-maximal effect;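 as to viability: 100% = DMSO wells and 0% = empty wells without cells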
Procedure, shortened: as §1

[6] = Quantitative highthroughput screen to assess conditional lethalithy of SEM cells grown in RPMI1640 with dialyzed fetal bovine serum (RPMI+ds) (AID 1963884); conditions: SEM B-ALL cells, RPMI+dialyzed FBS, CellTiter-Glo viability, 48 h; series mostly up to 45.8 µM; also: nearly all actives have a fitted effect of over 35% in size; also: potency is read from the fitted curve at half-maximal effect;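 as to viability: 100% = DMSO control wells and 0% = empty wells without cells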
Procedure, shortened: as §1

[7] = Cellular viability qHTS for adrenocortical cancer (ACC) cell line SW-13 (AID 1963989); conditions: SW-13 ACC cells viability, CellTiter-Glo, 48 h; activity (max response): active compounds read low;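 also: cells grown in serum-free medium with ITS supplement; % is scaled to controls: 0 for no effect and ±100 for the full control effect; nearly all actives have a fitted effect of over 65% in size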
Procedure, shortened: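 Luminescent ATP read-out (CellTiter-Glo, 20 min at room temperature) measured metabolically competent SW-13 cells after 48 h compound treatment. Final concentrations spanned up to 46 uM; bortezomib served as positive control.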

[8] = Cellular viability qHTS for adrenocortical cancer (ACC) cell line NCI-H295R (AID 1963990); conditions: CellTiter-Glo ATP luminescence, 48 h; series mostly up to 46.1 µM; also: nearly all actives have a fitted effect of over 60% in size; also: potency is read from the fitted curve at half-maximal effect
Procedure, shortened: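 IC50 and maximal efficacy derive from four-parameter logistic modelling of titration curves, with reads scaled between DMSO-only wells (0%) and doxorubicin hydrochloride (100% inhibition). Compounds spanned up to 46 uM over 48 h.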

[9] = Quantitative highthroughput screen to assess conditional lethalithy of NOMO1 cells grown in RPMI1640 with dialyzed fetal bovine serum (RPMI+ds) (AID 1963877); conditions: NOMO1 in RPMI+dialyzed FBS viability, ATP luminescence, 48 h; series mostly up to 45.8 µM; also: nearly all actives have a fitted effect of over 30% in size; also: potency is read from the fitted curve at half-maximal effect;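 as to viability: 100% = DMSO control wells and 0% = empty wells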
Procedure, shortened: as §1

[10] = Quantitative highthroughput screen to assess conditional lethalithy of NOMO1 cells grown in Human Plasma-Like Medium with dialyzed fetal bovine serum (HPLM+ds) (AID 1963878); conditions: NOMO1 AML cells in HPLM+ds, CellTiter-Glo viability, 48 h; series mostly up to 45.8 µM; also: nearly all actives have a fitted effect of over 35% in size; also: potency is read from the fitted curve at half-maximal effect;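 as to viability: 100% = DMSO wells and 0% = empty wells on each plate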
Procedure, shortened: as §1

[11] = Quantitative highthroughput screen to assess conditional lethalithy of P12 Ichikawa cells grown in Human Plasma-Like Medium with dialyzed fetal bovine serum (HPLM+ds) (AID 1963879); conditions: ATP luminescence, 48 h; Potency: viability; series mostly up to 45.8 µM; also: nearly all actives have a fitted effect of over 35% in size; also: potency is read from the fitted curve at half-maximal effect
Procedure, shortened: as §1

COC(=O)[C@H](c1ccccc1Cl)N1CCc2sccc2C1
inactive: Potency [4] | Potency [5] | Potency [6] | activity (max response) [7] -22.7% | Potency [8]
active: Potency [1] 1.05 µM | Potency [2] 11.8 µM | Potency [3] 9.35 µM

COc1cc(C=CC(=O)CC(=O)C=Cc2ccc(O)c(OC)c2)ccc1O
active: Potency [9] 42.9 µM | Potency [10] 24.1 µM | Potency [11] 21.5 µM | Potency [2] 34 µM | Potency [3] 34 µM | Potency [4] 19.1 µM | Potency [5] 17.1 µM | Potency [6] 21.5 µM

CCC1=C(C)CN(C(=O)NCCc2ccc(S(=O)(=O)NC(=O)NC3CCC(C)CC3)cc2)C1=O (stereo not drawn)
inactive: Potency [9] | Potency [10] | Potency [11] | Potency [2] | Potency [3] | Potency [4] | Potency [5] | Potency [6] | activity (max response) [7] -7.59% | Potency [8]

O=C(O)c1ccc(O)c2ncc(N3CCOCC3)cc12
inactive: Potency [1] | activity (max response) [7] -5.09% | Potency [8]
active: Potency [6] 18.7 µM

NNCCc1ccccc1
inactive: Potency [9] | Potency [11] | Potency [2] | Potency [3] | activity (max response) [7] -8.17% | Potency [8]

O=c1[nH]c(=O)n([C@H]2C[C@@H](O)[C@@H](CO)O2)cc1I
inactive: Potency [9] | Potency [2]
active: Potency [10] 11.8 µM | Potency [4] 7.43 µM

C[C@H]1Oc2cc(cnc2N)-c2c(nn(C)c2C#N)CN(C)C(=O)c2ccc(F)cc21
active: Potency [8] 17.8 µM
inactive: Potency [9] | Potency [10] | Potency [11] | Potency [3] | Potency [4] | Potency [5] | Potency [6] | activity (max response) [7] -27%

OCC(O)C(O)C(O)CO (stereo not drawn)
inactive: Potency [9] | Potency [10] | Potency [11] | Potency [2] | Potency [3]

O=c1[nH]c(=O)n([C@H]2C[C@@H](O)[C@@H](CO)O2)cc1F
active: Potency [9] 0.0148 µM | Potency [11] 0.0833 µM | Potency [2] 0.0743 µM | Potency [4] 0.0235 µM | Potency [5] 2.35 µM

Cc1c(C)c2c(c(C)c1O)CCC(C)(COc1ccc(CC3SC(=O)NC3=O)cc1)O2 (stereo not drawn)
active: Potency [4] 16.6 µM
inactive: Potency [9] | Potency [10] | Potency [3] | Potency [8]

CCOC(=O)c1c(CSc2ccccc2)n(C)c2cc(Br)c(O)c(CN(C)C)c12
active: Potency [9] 16.6 µM
inactive: Potency [10] | Potency [11] | Potency [4] | Potency [6]

C[C@H](NC(=O)C(C#N)=Cc1cccc(Br)n1)c1ccccc1
active: Potency [9] 3.32 µM | Potency [10] 1.87 µM | Potency [11] 1.48 µM | Potency [2] 2.35 µM | Potency [3] 2.35 µM | Potency [4] 1.32 µM | Potency [5] 0.935 µM

CC1(C)S[C@H]2[C@H](NC(=O)[C@@H](N)c3ccc(O)cc3)C(=O)N2[C@@H]1C(=O)O
inactive: Potency [6]
active: Potency [9] 9.35 µM | Potency [10] 5.26 µM | Potency [11] 7.43 µM | Potency [2] 5.9 µM | Potency [3] 8.33 µM | Potency [4] 16.6 µM

COc1ccc(-c2coc3cc(O)ccc3c2=O)cc1
inactive: Potency [9] | Potency [11] | Potency [2] | Potency [3] | Potency [4] | Potency [5] | Potency [6]

NC(=O)NN=Cc1ccc([N+](=O)[O-])o1
inactive: Potency [9] | Potency [10] | Potency [11] | Potency [3] | Potency [4] | Potency [5] | Potency [6]

COc1ccc2cc([S+]([O-])Cc3ncc(C)c(OC)c3C)nc2c1
inactive: Potency [9] | Potency [11] | Potency [2] | Potency [3] | Potency [5]
active: Potency [6] 0.935 µM

CCC1=C[C@@H]2CN(C1)Cc1c([nH]c3ccccc13)[C@@](C(=O)OC)(c1cc3c(cc1OC)N(C)[C@@H]1[C@@](O)(C(=O)OC)[C@H](OC(C)=O)[C@]4(CC)C=CCN5CC[C@]31[C@@H]54)C2
active: Potency [9] 0.0743 µM | Potency [11] 0.0372 µM | Potency [3] 0.0209 µM | Potency [4] 0.059 µM | Potency [5] 0.0209 µM

CCOC(=O)[C@H](CCc1ccccc1)N[C@@H](C)C(=O)N1[C@@H](C(=O)O)C[C@H]2CCC[C@@H]21
active: Potency [9] 23.5 µM | Potency [10] 23.5 µM | Potency [5] 20.9 µM

Cc1ccc(C2=Nc3ccc(Cl)cc3OC2)cc1
active: Potency [3] 20.9 µM
inactive: Potency [9] | Potency [10] | activity (max response) [7] -18.7% | Potency [8]

OCc1ccccc1O[C@@H]1O[C@H](CO)[C@H](O)[C@H](O)[C@H]1O
active: Potency [9] 13.2 µM | Potency [10] 7.43 µM | Potency [2] 16.6 µM

CC(O)=C(C#N)C(=O)Nc1ccc(C(F)(F)F)cc1
inactive: Potency [9] | Potency [10] | Potency [11] | Potency [3]

C=CC[N+]1([C@H]2C[C@H]3[C@@H]4CC[C@H]5C[C@H](O)[C@@H](N6CCOCC6)C[C@]5(C)[C@@H]4CC[C@]3(C)[C@H]2OC(C)=O)CCCC1
inactive: Potency [9] | Potency [10] | Potency [11] | Potency [2] | Potency [3] | Potency [4] | Potency [5] | Potency [6]

O=C(OCC#CCSc1nnc(-c2cccc3ccccc23)o1)c1cc2ccccc2s1
inactive: Potency [9] | Potency [10] | Potency [11] | Potency [2] | Potency [4] | Potency [5] | Potency [6]
